The entries come from a sample that favours hits as a whole.
Tb PYK inh – inhibitors of Trypanosoma brucei pyruvate kinase | TbPYK enzyme, Kinase-Glo Plus ATP luminescence, 45 min | 410,000 compounds, 0.12% hits | Q57TT1 | Potency, µM (doses to about 76.8 µM), inactives show top-dose activity, negative = inhibition, hits mostly inhibitors; note: potency is the fitted concentration of half-maximal effect; % is set by controls: 0 for no effect and ±100 for the full control effect; nearly all actives have a fitted effect of over 50% in size
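TbPYK + substrate in 50 mM TEA pH 7.2, 100 mM KCl, 10 mM MgCl2, 0.05% BSA, 0.01% Tween-20; cpd pinned; ADP 130 uM final; 45 min RT; Kinase-Glo Plus 10 min; luminescence endpoint.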
LmPK inh – inhibitors of Leishmania mexicana pyruvate kinase. Q27686. purified LmPK, Kinase-Glo ATP luminescence, 1 h. Potency, µM (titrated, usually from 57.5 µM), for inactives: at the highest dose activity change, negative = inhibition, hits mostly inhibitors. AID 1721. 290,000 compounds, 0.37% hits; note: potency is the fitted concentration of half-maximal effect; % is set by controls: 0 for no effect and ±100 for the full control effect
Target sequence (Q27686 whole entry, looked up): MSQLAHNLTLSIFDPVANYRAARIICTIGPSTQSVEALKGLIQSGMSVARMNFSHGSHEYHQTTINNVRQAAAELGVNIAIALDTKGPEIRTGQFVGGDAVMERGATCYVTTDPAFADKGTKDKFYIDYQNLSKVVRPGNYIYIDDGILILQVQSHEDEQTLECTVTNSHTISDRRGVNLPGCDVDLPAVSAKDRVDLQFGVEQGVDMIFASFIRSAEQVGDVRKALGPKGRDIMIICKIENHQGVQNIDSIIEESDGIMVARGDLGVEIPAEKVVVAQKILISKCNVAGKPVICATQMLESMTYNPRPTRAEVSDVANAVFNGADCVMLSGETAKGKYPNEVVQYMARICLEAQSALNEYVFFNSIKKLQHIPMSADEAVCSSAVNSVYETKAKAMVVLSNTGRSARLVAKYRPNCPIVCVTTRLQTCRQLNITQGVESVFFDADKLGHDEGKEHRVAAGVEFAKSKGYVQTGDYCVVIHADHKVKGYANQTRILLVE
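In 50 mM imidazole pH 7.2 with 7 mM MgCl2, LmPK (0.1 nM) turned over PEP (0.5 mM) and ADP (0.1 mM) for 1 h at room temperature. Luciferase read-out of ATP.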
CHX counter – counter-screen for Shiga toxin inhibitors: cycloheximide protein synthesis inhibition | max response, % | 300,000 compounds, 12% hits | cell reporter, cycloheximide protein synthesis inhibition counterscreen; in the data active = max response mostly above about 13%, no sharp cut-off; inactive = mostly below about 14%; note: read at 38.3 µM for the half of the compounds with a filed dose; 0% is about no effect
Sm TGR block – inhibitors of Schistosoma mansoni thioredoxin glutathione reductase. Potency, µM (doses to about 114 µM), inactives show top-dose activity change, negative = inhibition, usual class: inhibitors. Q962Y6. purified TGR, DTNB reduction, TNB absorbance 405 nm. AID 485364. 360,000 compounds, 3% hits; note: potency is the fitted concentration of half-maximal effect; % is set by controls: 0 for no effect and ±100 for the full control effect; nearly all actives have a fitted effect of over 60% in size
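First, TGR (20 nM dispensed) and NADPH were mixed with compound. Second, a 15 min room-temperature incubation followed. Third, further NADPH and then DTNB were added to start the reaction. Finally, TNB absorbance was monitored kinetically.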
FBPA Giardia inh – Giardia lamblia aldolase inhibition. purified Giardia FBPA. A8B2U2. 290,000 compounds, 0.71% hits. Potency, µM (series often up to 59.6 µM), for inactives: at the highest dose activity, negative = inhibition, most hits filed as inhibitors. AID 2451; note: potency is the fitted concentration of half-maximal effect; % is set by controls: 0 for no effect and ±100 for the full control effect; nearly all actives have a fitted effect of over 55% in size
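Giardia FBPA (40 nM reagent) was preincubated 10 min at RT with compound (up to 57.5 uM final), then substrate plus GAPDH/TPI/NAD/arsenate coupling system with diaphorase/resazurin was added; resorufin fluorescence (525/598 nm) was read after 20 min.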
Shiga inhibitor – inhibitors of Shiga toxin in Vero cells. 290,000 compounds, 9.2% hits. inhibition, % at 38.7 µM. Vero cells, Shiga toxin protein synthesis inhibition reporter; in the data active = inhibition mostly above about 28%, no sharp cut-off; inactive = mostly below about 43%; note: 0% is about no effect
* = called active by the depositor; [ ] = dose if it differs, or a comment. Unless noted, calls come from the whole dose curve; as a rule, active = well fitted curve in the direction sought with a large enough effect; inconclusive = small, poorly fitted or top-dose-only effect, or another doubt; inactive = no such curve, though single readings can be large; an effect the other way counts as inactive or inconclusive.

`O=C(c1cccc(Cl)c1)N1CCN(c2ccc3c(c2)C2CC3CCN2C(=O)OCc2ccccc2)CC1` (stereo not drawn) gave Tb PYK inh 4.1%.
Screening CCOc1ccc(C(=O)NN2C(=O)C3C4C=CC(O4)C3C2=O)cc1 (stereo not drawn) returned Tb PYK inh 2.6%, LmPK inh -2.0%, CHX counter 2.7, Sm TGR block 22.4µM*, FBPA Giardia inh 3.6% and Shiga inhibitor 21.0.
For Cc1cccc(C)c1OCC(=O)NNC(=S)NC(=O)C1CC1 the results were Tb PYK inh -5.5%, LmPK inh 0.5%, CHX counter -0.8, Sm TGR block -2.2% and Shiga inhibitor 18.9.
Screening Cc1ccc(NC(=O)NC(=O)CSc2nnc(-c3ccc(Cl)cc3Cl)n2N)c(C)c1 returned Tb PYK inh -4.9%, LmPK inh -9.5%, CHX counter 63.8*, Sm TGR block -4.3%, FBPA Giardia inh -23.2% and Shiga inhibitor 179.1*.
Cc1ccc(Nc2cc(C(=O)NCCCN3CCOCC3)c3ccccc3n2)cc1C was read as Tb PYK inh 18.3%, LmPK inh 7.9%, CHX counter 38.4*, Sm TGR block -7.0%, FBPA Giardia inh 14.2% and Shiga inhibitor 40.1*.
O=C(Nc1nc(-c2ccc(Cl)s2)cs1)c1ccncc1 was read as Tb PYK inh -1.9%, LmPK inh 0.1%, CHX counter 14.8, Sm TGR block -7.0%, FBPA Giardia inh -8.0% and Shiga inhibitor 22.6.
For COc1ccc([C@@H]2CC(=O)c3c(O)cc(O[C@H]4O[C@@H](CO[C@H]5O[C@@H](C)[C@@H](O)[C@@H](O)[C@@H]5O)[C@@H](O)[C@@H](O)[C@@H]4O)cc3O2)cc1O the results were Tb PYK inh 5.8%[33.2 µM] and FBPA Giardia inh -1.3%[21.7 µM].
Screening COc1ccc(CNC(=O)[C@H](Cc2ccccc2)NC(=O)CC[C@H]2O[C@@H](n3ccc(=O)[nH]c3=O)[C@H](O)[C@@H]2O)cc1 returned Tb PYK inh -0.8%.
For COc1ccc(/C=C/C(=O)OCC(=O)N2CC(=O)Nc3ccccc32)cc1S(=O)(=O)N1CCOCC1 the results were Tb PYK inh -4.0%, LmPK inh 4.8%, CHX counter -4.7, Sm TGR block -6.3%, FBPA Giardia inh 5.3% and Shiga inhibitor -12.4.
`Nc1ccc2nc(COc3ccccc3)[nH]c2c1` gave Tb PYK inh -2.8%, LmPK inh 1.1%, CHX counter 9.9*, Sm TGR block -1.6%, FBPA Giardia inh -11.8% and Shiga inhibitor 4.1.
O=C(NCc1cccs1)c1nn2cccnc2c1Cl was read as Tb PYK inh 0.6%, LmPK inh 4.0%, CHX counter 21.5*, Sm TGR block -2.0%, FBPA Giardia inh 0.5% and Shiga inhibitor 56.1.
For COc1ccc(CCNC(=O)CSc2nc3c(sc(=S)n3-c3ccccc3)c(=O)[nH]2)cc1OC the results were Tb PYK inh -11.1%.
`CCC(COC)Oc1cc(NCc2ccccc2)c2ncn(C(C)C)c2c1` (stereo not drawn) gave Tb PYK inh -18.9% and Sm TGR block 28.2µM*.
Screening COc1cc(CN2CCN(C(=O)CC(C)C)CC2)cc(OC)c1OC returned Tb PYK inh 0.6%, LmPK inh -5.0%, CHX counter 5.3, Sm TGR block 7.7%, FBPA Giardia inh inconclusive and Shiga inhibitor -6.1.
Screening COC(=O)c1ccc(Cn2c(SCc3ccc(F)cc3)nc3ccncc32)cc1 returned Tb PYK inh -3.9% and Sm TGR block -19.0%.
`Cc1ccccc1OCC(=O)NN1C(=O)C2C3C=CC(O3)C2C1=O` (stereo not drawn) gave Tb PYK inh -15.9%, LmPK inh 1.5%, CHX counter -0.9, Sm TGR block 20µM*, FBPA Giardia inh 1.1% and Shiga inhibitor -2.0.
Clc1ccc(-c2cn3cccnc3n2)cc1Cl was read as Tb PYK inh 2.5%, LmPK inh -1.4%, CHX counter 25.9*, Sm TGR block -17.1%, FBPA Giardia inh -4.5% and Shiga inhibitor 60.8.
`CC1CCCN(C(=O)COc2ccc(-c3ccccc3)cc2)C1` (stereo not drawn) gave Tb PYK inh -0.3%, LmPK inh 4.1%, CHX counter 17.3, Sm TGR block 14.3%, FBPA Giardia inh -0.2% and Shiga inhibitor 40.1*.
Clc1ccccc1-c1nnc(COc2ccccc2)o1 was read as Tb PYK inh 0.6% and Sm TGR block -0.6%.

Source: PubChem BioAssay (National Center for Advancing Translational Sciences (NCATS))
